VLA-4 inh: inhibition in human VLA-4 binding assay, primary screen, VLA-4 allosteric modulator project, MLPCN library, flow cytometry, VLA-4 expressing cells; AID 2557, 2010; inhibition, % (about 7 µM as worked out from the volumes in the protocol); 0.2% of 330,000 active; ligand binding flow cytometry; Integrin alpha-4 (Homo sapiens), P13612; in the data active = inhibition above about 50%
GASC-1 inh: inhibitors of GASC-1 histone demethylase, primary screen, biochemical, fluorescence, DELFIA europium. 0.069% of 330,000 active. inhibition, % at 2.35 µM. GST-JMJD2C(1-420) H3K9me3 demethylation. AID 2099, 2009;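 active = more than half of a compound's replicate wells show inhibition beyond 50%, single wells judged on their own value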;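 note: signal counts dimethyl H3K9 product captured on neutravidin plate; 0% = median of DMSO wells and 100% = 0.3 times that DMSO median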
ABCB6 inh 2: ABCB6 transporter inhibitors, primary screen, K562-ABCB6 cells, flow cytometry, MLPCN library; ATP-binding cassette sub-family B member 6 (Homo sapiens), Q9NP58; K562-ABCB6 porphyrin accumulation, 1 h; active compounds read low; fluorescence ratio to DMSO, % at 10 µM; 0.19% of 360,000 active; AID 602162, 2011;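 active = fluorescence ratio to DMSO below 75%, the collection mean minus 3 SD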;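 note: signal is porphyrin accumulated inside mitochondria; 100% equals median channel fluorescence of DMSO control wells; lower ratio means ABCB6 inhibition with less porphyrin fluorescence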
Target sequence (Q9NP58 whole entry, looked up): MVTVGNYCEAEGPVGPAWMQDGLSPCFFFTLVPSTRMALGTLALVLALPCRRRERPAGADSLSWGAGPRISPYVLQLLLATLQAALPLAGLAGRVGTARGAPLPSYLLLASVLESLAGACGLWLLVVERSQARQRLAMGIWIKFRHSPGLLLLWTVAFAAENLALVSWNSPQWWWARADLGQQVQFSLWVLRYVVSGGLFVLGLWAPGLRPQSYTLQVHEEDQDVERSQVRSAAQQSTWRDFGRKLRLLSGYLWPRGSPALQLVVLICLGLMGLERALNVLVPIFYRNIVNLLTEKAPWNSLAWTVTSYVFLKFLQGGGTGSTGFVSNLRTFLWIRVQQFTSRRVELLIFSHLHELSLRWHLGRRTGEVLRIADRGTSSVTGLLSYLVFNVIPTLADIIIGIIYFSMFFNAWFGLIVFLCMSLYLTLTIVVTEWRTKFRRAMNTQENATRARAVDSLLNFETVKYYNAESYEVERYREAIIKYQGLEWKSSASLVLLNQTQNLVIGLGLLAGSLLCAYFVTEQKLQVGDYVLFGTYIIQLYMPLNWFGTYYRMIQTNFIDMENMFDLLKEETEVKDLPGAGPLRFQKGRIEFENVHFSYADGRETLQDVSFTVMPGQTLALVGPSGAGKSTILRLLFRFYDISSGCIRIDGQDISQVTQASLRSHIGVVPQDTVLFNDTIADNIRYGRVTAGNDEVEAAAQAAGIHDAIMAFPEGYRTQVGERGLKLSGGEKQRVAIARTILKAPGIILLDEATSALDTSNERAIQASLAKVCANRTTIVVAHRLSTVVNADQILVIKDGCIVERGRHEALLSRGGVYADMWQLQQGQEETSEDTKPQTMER
PolyA inhibitor: polyadenylation inhibitors in yeast reporter cells, primary screen, luminescence, S. cerevisiae. S. cerevisiae SKY197-pL101 polyadenylation reporter, beta-gal luminescence; efflux-impaired pdr1/pdr3 knockout yeast; score 100 = 6 SD above DMSO. 0.02% of 300,000 active. AID 1875, 2009. activity score, % at 12 µM;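 active = lowest replicate activity score at least 50, where 100 means six control SD above control mean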;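 note: yeast exposed to compound for 9 h at 30 °C; higher score means more reporter readthrough which indicates perturbed polyadenylation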
ABCB6 inh CP1: ABCB6 transporter inhibitors, confirmation, K562-ABCB6 cells, flow cytometry, cherry pick 1 | ratio response (% of DMSO), % at 10 µM | K562-ABCB6 porphyrin accumulation, 1 h; active compounds read low | AID 602430, 2012 | shares compounds with ABCB6 inh 2 | 700 tested, under 10 active;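 active = repeat-averaged ratio response below 75% of DMSO, the collection mean minus 3 SD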;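 note: median porphyrin fluorescence at 575 nm with 488 nm excitation from mitochondria; lower ratio means less porphyrin signal so ABCB6 inhibition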
K562 vector FC: empty-vector K562 compound effect – cell-based, flow cytometry, cherry pick set 2, counter-screen for ABCB6 inhibitor project, dose response. shares compounds with ABCB6 inh 2. K562 empty-vector cells, flow cytometry fluorescence, 1 h. percent response (fluorescence), % at 100 µM. 25 tested, under 10 active. AID 624484, 2012;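 active = compounds whose half-maximal effective concentration is below 100 µM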
The depositor's hits bear a star; / = no result shown. Shown are actives, neighbours in structure and some others; about 0.44% of the full set was active somewhere.

SMILES	VLA-4 inh	GASC-1 inh	ABCB6 inh 2	PolyA inhibitor	ABCB6 inh CP1	K562 vector FC
N#Cc1cccc(NS(=O)(=O)c2ccc(S(=O)(=O)N3CCOCC3)cc2)c1	0.0	0.2	99.0	/	/	/
Clc1ccc(CNc2nc(N3CCOCC3)nc(N3CCOCC3)n2)cc1	20.9	-0.2	11.0*	13.0	97.0	/
Cc1ccc(CN(CC(=O)N/N=C/c2ccccc2[N+](=O)[O-])S(=O)(=O)c2ccc(C)cc2)cc1	5.8	-5.7	104.0	3.4	/	/
CCOC(=O)C1C(=O)C=C(c2ccc(NS(C)(=O)=O)cc2)CC1c1ccco1 (stereo not drawn)	-9.7	-0.6	90.0	-7.3	/	/
Cc1cc(N2CCN(Cc3cn(C)nc3-c3cccc(Cl)c3)CC2)cc(C)n1	8.5	-2.5	81.0	5.1	/	/
CCOc1ccccc1NC(=O)c1nc(S(=O)(=O)Cc2cccc(C)c2)ncc1Cl	6.5	-9.4	41.0*	-66.5	/	269.2
CC(=O)Nc1ccc(NC(=O)C2Cc3c(-c4cccc(C(C)=O)c4)ccnc3O2)cc1 (stereo not drawn)	/	/	102.0	/	102.0	/
CC(=O)c1cccc(NC(=O)c2ccc3c(Cl)c4c(nc3c2)CCCC4)c1	14.6	-8.5	73.0*	-16.8	102.0	/
CCCNC(=O)CCc1nnc2ccc(N3CCC(C)CC3)nn12	13.3	-6.6	98.0	-8.9	95.0	/
COc1ccccc1C(=O)Nc1cc(-c2ccc(C)cc2)no1	7.4	7.8	69.0*	5.0	97.0	/
CCc1nnc(NC(=O)c2nc(S(=O)(=O)Cc3cccc(C)c3)ncc2Cl)s1	-0.4	-2.8	108.0	-11.0	/	220.1
CC(C)(C)c1ccc(S(=O)(=O)NCc2ccc(C(=O)N3CCOCC3)cc2)cc1	-3.5	28.0	92.0	-13.1	/	/
CC(C)c1nnc(NC(=O)c2nc(S(=O)(=O)Cc3ccc(F)cc3)ncc2Cl)s1	15.5	15.0	80.0	-15.6	/	250.0
Cc1cccc(CS(=O)(=O)c2ncc(Cl)c(C(=O)Nc3nnc(C(C)C)s3)n2)c1	14.5	31.7	103.0	-11.7	/	241.4
Cc1ccccc1-n1nc2c(c1NC(=O)COc1ccc(Cl)cc1)CS(=O)C2 (stereo not drawn)	7.2	8.5	98.0	-0.3	/	/
Cc1cc2cc3c(cc2nc1SCC(=O)Nc1ccccc1)CCC3	8.6	0.0	97.0	0.0	/	/
Cc1nnc(NC(=O)c2nc(S(=O)(=O)Cc3ccccc3C)ncc2Cl)s1	14.8	-17.7	108.0	-6.5	/	237.2
COc1ccccc1-c1cnc(C(O)c2ccccc2)[nH]1 (stereo not drawn)	/	/	96.0	/	/	/
CCc1nnc(NC(=O)c2nc(S(=O)(=O)Cc3ccccc3)ncc2Cl)s1	6.0	-7.0	84.0	-7.4	/	243.6
CCOC(=O)C1CCN(S(=O)(=O)c2ccc(C(=O)OC)cc2)CC1	-41.6	-5.7	98.0	2.1	97.0	/
COC(=O)C1CCN(S(=O)(=O)c2ccc(Br)s2)CC1	-0.3	/	90.0	/	97.0	/
CC1CCN(C(=O)c2ccccc2NC(=O)Nc2ccccc2)CC1	10.5	-3.6	11.0*	16.6	98.0	/
CCc1nnc(NC(=O)c2nc(S(=O)(=O)Cc3ccc(C)cc3)ncc2Cl)s1	0.5	11.0	101.0	-7.5	/	228.6
Cc1ccc(CS(=O)(=O)c2ncc(Cl)c(C(=O)Nc3ccc(OC(F)F)cc3)n2)cc1	0.6	-21.5	62.0*	-64.9	/	309.8
CCC(C(=O)NCCCN1CCN(CC)CC1)n1nc(C)n2c(cc3occc32)c1=O (stereo not drawn)	29.3	10.4	101.0	4.9	/	/
COC(=O)[C@]1(Cc2ccccc2)N[C@H](CN(C)C(=O)Nc2ccc(OC)cc2)[C@@H]2C(=O)N(C)C(=O)[C@@H]21	-4.4	/	102.0	/	/	/
CC(=O)Nc1ccc(NC(=O)c2nc(S(=O)(=O)Cc3ccccc3)ncc2Cl)cc1	11.3	-9.1	70.0*	-4.2	/	279.9
Cc1ccc(/C(O)=C2/C(=O)C(=O)OC2c2ccc(Cl)cc2)cc1 (stereo not drawn)	17.2	-10.1	87.0	3.2	/	/

High-throughput results: PubChem BioAssay, several laboratories
